Consider 89 compounds from PubChem BioAssay AID449762 (Southern Research Specialized Biocontainment Screening …, 2010).

About 1,900 (0.58%) of roughly 330,000 compounds were called active. Not shown: some 4% with an inconclusive outcome. A selection follows. Potency and affinity values are given separately. Unmarked numbers belong to inactive results. Cut-off read from the data, not from the text of the source: inconclusive = inhibition above about 70% without an active follow-up result; inactive = below that.

This assay can be described thus: M. tuberculosis growth inhibition, HTS (AID 449762).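 Note: bacterial growth assessed after seven days of incubation.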 The settings on record: M. tuberculosis H37Rv growth inhibition, 7H9 media; at 25 µM; hits give high values.
On to `Cc1cc(N2CCN(Cc3nc(-c4ccc(F)cc4)oc3C)CC2)cc(C)n1`, for which the inhibition was 9.44%.
The same measure for `Cc1cc(N2CCN(Cc3nc(-c4ccc(Cl)cc4)oc3C)CC2)cc(C)n1`: 15.9%; for `O=c1cnnc(SCCc2ccccc2)[nH]1`: -11.7%.
Then `COc1ccc(-c2nnc3ccc(SC)nn23)cc1`, with 12.5%; and `O=C(O)Cn1ccc2ccccc21`, with -3.21%.
As to `CC(C)Cn1c(CN2CCN(C)C(CCO)C2)nc2ccccc21` (centres undefined), the inhibition was -7.61%.
The same measure for `CC(=O)Oc1ccc2oc(=O)c3c(c2c1)CCCN3C(=O)CN1CCN(c2ncccn2)CC1`: -4.05%.
The same measure for `O=C(CN1CCN(c2ncccn2)CC1)N1CCCc2c1c(=O)oc1ccc(O)cc21`: 6.59%.
The same measure for `O=C(NCCNC(=O)c1ccc(Cl)cc1Cl)c1ccccn1`: 0.45%; for `CCCc1cc(=O)[nH]c(SCC(=O)N2c3ccccc3NC(=O)C2(C)C)n1`: 3.32%; for `CC1=C(C(=O)N2CCOCC2)C(c2cc(C)cs2)NC(=O)N1` (centres undefined): 2.64%.
For `Cc1ccc(F)cc1NC(=O)COC(=O)c1ccc2ncsc2c1`, the inhibition was -5.07%.
As to `c1ccc(C[C@H]2CN=C(Nc3ccccc3)N2CCCC2CCCCC2)cc1`, the inhibition was 22.3%.
Consider `c1ccc(C[C@H]2CN=C(Nc3ccccc3)N2CCC2CCCC2)cc1`, for which the inhibition is 30%.
Then `O=C(O)C(Cc1c[nH]c2ccccc12)NS(=O)(=O)c1cccc(Cl)c1Cl` (centres undefined), with -3.04%; and `Cc1ccc(NC(=O)CN(C)CC(=O)Nc2sc3c(c2C(N)=O)CCC3)cc1`, with 66.6%.
Then `COc1ccc(NC(=O)CN(C)CC(=O)Nc2sc3c(c2C#N)CCC3)cc1`, with -8.9%; and `CC(=O)OC(c1nc2ccccc2c(=O)n1C1CC2(OC1=O)c1ccccc1N1C(=O)C(C)(C)N(O)C12)C(C)C` (centres undefined), with -6.29%.
Turning to `Cc1ccc(N2C(=O)NC(=O)/C(=C\C=C\c3ccco3)C2=O)cc1`, the inhibition is -4.11%.
Consider `Cc1ccc(N2C(=O)NC(=O)/C(=C/C=C/c3ccco3)C2=O)cc1`, for which the inhibition was 53.8%.
The same measure for `Cc1cc(NC(=O)CSCC(=O)N(C)Cc2ccc(F)cc2)no1`: -22.2%; for `Fc1ccc(-c2csc3ncnc(Nc4ccc(N5CCOCC5)cc4)c23)cc1`: 28.8%; for `Cc1ccc(-c2csc3ncnc(Nc4ccc(C(=O)O)cc4)c23)cc1`: 6.21%.
Then `O=C1c2cccc3c([N+](=O)[O-])c(O)cc(c23)C(=O)N1Nc1ccccc1`, with -8.23%; and `O=C(Nc1ccccc1)NC1CCCCC1`, with 7.91%.
The same measure for `CCC(=O)N1c2ccc(S(=O)(=O)NCc3ccccc3)cc2CC1C` (centres undefined): 3.62%; for `COc1ccc(-c2cc(-c3ccccc3)nc(NN)n2)cc1OC`: 2.81%.
With `COc1nc(-c2ccccc2)cc(-c2ccccc2)n1`, the inhibition is 11.4%.
Then `CC(C)Cn1c(SCC(=O)N2CCc3ccccc3C2)nc2cc(Cl)ccc2c1=O`, with -3.67%; and `CCCCN(CC)CCNC(=O)c1cn(C)c(=O)c2c1c1ccccc1n2C`, with -0.73%.
Then `Cc1cc(C)n2nc(CCc3ccccc3)nc2n1`, with 0.58%; and `CCCCCCCC(=O)NNC(=O)c1ccc([N+](=O)[O-])cc1`, with 3.14%; and `CCCCC(=O)NNC(=S)NC(=O)c1cccc([N+](=O)[O-])c1`, with 29%.
Turning to `COc1ccc2oc(=O)c(C(=O)NCc3ccc(C)cc3)cc2c1`, the inhibition was -2.24%.
The same measure for `COc1cc2c(cc1OC)C1=C(C#N)CCC(=O)N1CC2`: 7.82%; for `CNc1nc(C)nc(-n2nc(C)cc2C)n1`: -0.69%; for `Cc1cc(C)n(-c2nc(Nc3ccccc3)nc(-n3nc(C)cc3C)n2)n1`: 15.3%.
Then `Cc1cccc(NC(=O)COC(=O)Cc2cccs2)c1C`, with 4.38%.
The same measure for `Cc1ccc(C)c(N2CN(CCC3=CCCCC3)CNC2=S)c1`: -4.98%; for `C[C@@H]1O[C@@H](O[C@H]2[C@H](Oc3cc(O)c4c(c3)OC(c3ccc(O)cc3)CC4=O)O[C@H](CO)[C@@H](O)[C@@H]2O)[C@H](O)[C@H](O)[C@H]1O` (some centres undefined): -2.06%.
In the case of `C[C@@H]1O[C@@H](O[C@H]2[C@H](Oc3cc(O)c4c(c3)O[C@H](c3ccc(O)cc3)CC4=O)O[C@H](CO)[C@@H](O)[C@@H]2O)[C@H](O)[C@H](O)[C@H]1O`, the inhibition is -0.33%.
For the compound `CCCCc1nc2cc(C(=O)N3CCCCC3CCNC(C)=O)ccc2o1` (centres undefined), the inhibition was 7.94%.
For the compound `CCC(CC)c1nnc(NC(=O)c2cc([N+](=O)[O-])ccc2N2CCOCC2)s1`, the inhibition is 5.48%.
The same measure for `CCN1CCN(C(=S)NC(=O)/C=C/c2cccs2)CC1`: -0.91%; for `NC(=O)NCCC1=CCCCC1`: 7.39%.
Regarding `O=C(NCCC1=CCCCC1)NC1CCCCC1`, the inhibition was 7.21%.
Then `O=C1N[C@@H](Cc2c[nH]c3ccccc23)COC(=O)[C@@H](Cc2ccc(F)cc2)C/C=C\C[C@H]1CC(=O)N(CCO)Cc1ccccc1`, with 4.64%; and `COc1ccc(C(CNC(=O)c2ccc(Br)o2)N2CCN(C)CC2)cc1` (centres undefined), with 2.14%; and `CC(OC(=O)COc1ccccc1Cc1ccccc1)C(=O)N(C)c1ccccc1` (centres undefined), with -4.05%.
The same measure for `CC(=O)Nc1ccc(NC(=O)C(C)OC(=O)COc2ccc(Nc3ccccc3)cc2)cc1` (centres undefined): 40.1%; for `CN(CC(=O)Nc1ccc(Cl)cc1)C(=O)C1=COCCO1`: -13.8%.
Then `Cc1ccc(NS(=O)(=O)c2c(C)[nH]c(C)c2C(=O)N2CCCC2)cc1`, with 2.46%; and `N#C/C(=N/Nc1ccccc1[N+](=O)[O-])C(N)=S`, with -5.6%.
Take `Oc1ccccc1N=N/C(=N/Nc1ccccc1O)c1ccccc1`: the inhibition was 10.4%.
Then `COc1ccc(-c2nc(CN3CCCCC3c3cccnc3)c(C)o2)c(F)c1` (centres undefined), with 3.24%.
Take `c1ccc(Oc2cccc(OCCCCN3CCCC3)c2)cc1`: the inhibition is 1.38%.
Then `CN1CCN(C(=O)c2cnn3c2NC(c2ccccc2)CC3C(F)(F)F)CC1` (centres undefined), with -19.6%; and `CCN(CC)CCCN(Cc1cc2cc3c(cc2[nH]c1=O)OCO3)C(=S)Nc1ccccc1OC`, with -4.51%; and `CCc1ccc(Nc2n[n+](-c3ccccc3)c(-c3ccc(C(=O)O)cc3)s2)cc1`, with 4.87%.
Turning to `C[n+]1nc(Nc2ccccc2)sc1-c1ccc(O)cc1`, the inhibition is 4.57%.
The same measure for `O=C(NCc1cccs1)c1cc(S(=O)(=O)N2CCOCC2)ccc1N1CCCC1`: 5.48%; for `Cc1ccccc1CN1CCN(c2ccc(S(=O)(=O)N3CCCC3)cn2)CC1`: -6.22%; for `COC(=O)C1C(=O)C2=C(CC1C)NC(C)=C(C(=O)OC(C)C)C2c1ccc(C)o1` (centres undefined): 2.94%.
Regarding `COc1cc(OC)cc(-n2nnnc2SCC(=O)N2CCCC2)c1`, the inhibition was -5.03%.
As to `COc1ccc(-n2nnnc2S(=O)(=O)Cc2ccc(C(=O)O)cc2)cc1`, the inhibition was -3.99%.
In the case of `CCCCn1c(C)c(C(=O)O)c2cc(OC)c3ccccc3c21`, the inhibition is 17.8%.
`COc1cc(C(=O)NCCc2cn3ccc(C)cc3n2)cc(OC)c1OC`: the inhibition was -5.75%.
The same measure for `CN=c1scc(-c2cccs2)n1/N=C/c1ccccc1O`: -8.02%; for `CN=c1scc(-c2ccccc2F)n1/N=C/c1ccc[nH]1`: 67.8%.
Then `C[C@H](CO)N1C[C@H](C)[C@@H](CN(C)Cc2ccc(C(=O)O)cc2)Oc2c(NS(=O)(=O)c3ccc(F)cc3)cccc2C1=O`, with -2.1%; and `O=C(NCc1nnc(SCC(=O)N2CCOCC2)o1)c1c(F)cccc1Cl`, with -6.01%; and `COc1cccc(OCC(=O)N(C)Cc2nc(-c3cccc(C)c3)no2)c1`, with 1.4%.
The same measure for `COc1ccc(O)c(C(=O)c2cnn(C(=O)c3cccc(S(=O)(=O)N4CCOCC4)c3)c2)c1`: -2.2%.
For the compound `CCN(CC(=O)NCc1cccs1)C(=O)c1ccc(C)o1`, the inhibition is 2.46%.
Then `CCN(CC(=O)NCc1cccs1)C(=O)c1ccc(-c2ccc(F)cc2)o1`, with -1.53%; and `CCOc1ccc(S(=O)(=O)N2CCN(C(=O)CN3C(=O)NC4(CCCC4)C3=O)CC2)cc1`, with -3.03%.
Then `Cc1ccc(OCc2cc(C(=O)Nc3ccccc3)oc2C)cc1`, with 0.92%.
On to `Cc1oc(C(=O)Nc2ccc(C(=O)O)cc2)cc1COc1ccccc1`, for which the inhibition is -2.76%.
The same measure for `COc1ccc(CCNC(=O)c2cc(C(C)C)on2)cc1OC`: -0.84%; for `Cc1cccc2c1NC(=O)/C2=C\C(=O)c1cccs1`: -9.89%.
As for `CCc1ccc2c(c1)C(O)(CC(=O)c1cccs1)C(=O)N2` (centres undefined), the inhibition is 10.1%.
For `N#Cc1c(-c2ccccc2)c(-c2ccccc2)nn(CC(=O)NNC(=O)Nc2ccc(Cl)cc2)c1=O`, the inhibition is 3.84%.
`N#Cc1c(-c2ccccc2)c(-c2ccccc2)nn(CC(=O)NNC(=O)Nc2ccccc2)c1=O`: the inhibition was -9.35%.
The same measure for `COc1ccc(NC(=O)C23CC4CC(CC(Cl)(C4)C2)C3)cc1S(=O)(=O)N1CCOCC1`: 1.2%; for `COC(=O)Cc1ccc(NC(=O)c2ccc3c(c2)C(=O)N(Cc2ccco2)C3=O)cc1`: -5.45%.
Then `CCOC(=O)c1c(NC(=O)CC2SC(N)=NC2=O)sc(C)c1C` (centres undefined), with 0.41%; and `O=S(=O)(NCCN1CCCC1)c1ccc(Br)cc1`, with 0.37%; and `CCOc1ccc(-c2csc(Cn3c(CN4CCN(C)CC4)nc4ccccc4c3=O)n2)cc1`, with 8.95%.
For `CN1CCN(Cc2nc3ccccc3c(=O)n2Cc2nc(-c3ccc([N+](=O)[O-])cc3)cs2)CC1`, the inhibition was 3.59%.

The term inhibition denotes the drop in the measured response relative to a control, in per cent.
